Measured values published in the antibiotic and cytotoxicity screens of Wong et al. (2023).
Out of some 39,000 compounds screened, about 1,500 (3.8%) were called active. The entries come from a sample that favours actives as a whole.

system: HSkMC (human skeletal muscle cells); assay: cytotoxicity call (relative viability < 0.9); settings: 10 µM

| Compound | cytotoxicity call |
| --- | --- |
| CN(C)CCCNC(=O)C[C@@H]1C=C[C@@H](NC(=O)Cc2cccnc2)[C@@H](CO)O1 | inactive |
| CCOC(=O)[C@H]1C/C=C/C[C@H](C(=O)OCC)C(=O)O[C@H]2[C@@H](OC)O[C@H](CO)[C@@H](OC(=O)Nc3ccccc3)[C@@H]2OC1=O | inactive |
| Cn1cnc(S(=O)(=O)N2C[C@@H](O)COC[C@H]3O[C@H](CC(=O)N4CCN(c5ccccc5)CC4)CC[C@@H]32)c1 | inactive |
| COc1ccc(NC(=O)Nc2ccc3c(c2)C(=O)N([C@@H](C)CO)C[C@H](C)[C@@H](CN(C)Cc2ccc(Cl)c(Cl)c2)OCCCC[C@@H](C)O3)cc1 | inactive |
| C[C@@H]1CN([C@H](C)CO)C(=O)Cc2cc(NC(=O)Nc3ccc4c(c3)OCO4)ccc2O[C@H]1CN(C)Cc1ccc(Cl)c(Cl)c1 | inactive |
| COc1ccccc1CNC(=O)C[C@H]1CC[C@@H]2[C@H](COC[C@H](O)CN2C(=O)Nc2ccc(F)cc2)O1 | inactive |
| C[C@H]1CN([C@@H](C)CO)C(=O)c2cccc(NC(=O)Nc3ccc(C(F)(F)F)cc3)c2O[C@@H]1CN(C)CC1CCCCC1 | active |
| C[C@H]1CN([C@@H](C)CO)C(=O)c2cc(NC(=O)Nc3ccc(C(F)(F)F)cc3)ccc2O[C@H]1CN(C)Cc1ccc(Oc2ccccc2)cc1 | active |
| Cc1ccccc1S(=O)(=O)N(C)C[C@@H]1Oc2ccc(NC(=O)Nc3cc(Cl)cc(Cl)c3)cc2CC(=O)N([C@@H](C)CO)C[C@@H]1C | active |
| O=C(C[C@@H]1C[C@@H]2c3cc(NC(=O)Cc4ccncc4)ccc3O[C@@H]2[C@@H](CO)O1)NCc1cccc(F)c1 | inactive |
| COc1ccc(S(=O)(=O)Nc2ccc3c(c2)C(=O)N([C@H](C)CO)C[C@@H](C)[C@@H](CN(C)Cc2ccc(Cl)c(Cl)c2)O3)cc1 | inactive |
| Cc1cc(C(=O)Nc2cccc3c2O[C@@H](CN(C)C(=O)Nc2ccc4c(c2)OCO4)[C@@H](C)CN([C@H](C)CO)C3=O)n(C)n1 | inactive |
| C[C@@H]1CCCCO[C@@H](CN(C)Cc2ccc(Cl)c(Cl)c2)[C@H](C)CN([C@H](C)CO)C(=O)c2cc(NS(=O)(=O)c3ccc(Cl)cc3)ccc2O1 | active |
| C[C@@H]1CN([C@@H](C)CO)S(=O)(=O)c2ccc(C#CCC3CCCC3)cc2O[C@@H]1CN(C)C(=O)CN(C)C | inactive |
| CC(C)(C)S(=O)N1Cc2cc(C(=O)NCc3ccc(Oc4ccccc4)cc3)nc(-c3cccc(C#CCC4CCCC4)c3)c2[C@@H]1CCO (some centres not stated) | active |
| CO[C@@H]1CN(C)C(=O)c2cc(NC(=O)Nc3ccccc3)ccc2OC[C@@H](C)N(C(=O)CN(C)C)C[C@@H]1C | inactive |
| C[C@H](CO)N1C[C@H](C)[C@@H](CN(C)Cc2ccc(Oc3ccccc3)cc2)Oc2ccc(NS(=O)(=O)c3ccc(F)cc3)cc2CC1=O | inactive |
| C[C@H](CO)N1C[C@H](C)[C@H](CN(C)C(=O)Nc2ccc(F)cc2)Oc2ccc(NC(=O)Nc3cccc4ccccc34)cc2C1=O | inactive |
| CN(C)C(=O)C[C@H]1C=C[C@@H](NC(=O)C2CCOCC2)[C@H](CO)O1 | inactive |
| C[C@@H]1CN([C@H](C)CO)C(=O)Cc2cc(NC(=O)Nc3ccc(C(F)(F)F)cc3)ccc2O[C@H]1CN(C)Cc1ccc(Cl)c(Cl)c1 | active |
| C[C@@H]1CN([C@H](C)CO)S(=O)(=O)c2ccc(C#Cc3ccncc3)cc2O[C@H]1CN(C)C(=O)C1CCOCC1 | inactive |
| Cc1ccc(S(=O)(=O)Nc2cccc3c2O[C@@H](CN(C)S(C)(=O)=O)[C@@H](C)CN([C@H](C)CO)C3=O)cc1 | inactive |
| C[C@H](CO)N1C[C@H](C)[C@H](CN(C)Cc2ccc(C(F)(F)F)cc2)Oc2ccc(NS(=O)(=O)c3ccc(Cl)cc3)cc2C1=O | active |

| Compound | cytotoxicity call |
| --- | --- |
| CN(C)C(=O)c1ccc(-c2cccc(-c3nc(C(=O)NCc4ccccc4)cc4c3[C@H](CCO)N([S@@](=O)C(C)(C)C)C4)c2)cc1 | inactive |
| Cc1ccc(S(=O)(=O)N(C)C[C@H]2Oc3c(NC(=O)C4CC4)cccc3C(=O)N([C@@H](C)CO)C[C@H]2C)cc1 | inactive |
| C[C@H](CO)N1C[C@H](C)[C@@H](CN(C)Cc2ccncc2)Oc2c(NC(=O)C3CCOCC3)cccc2C1=O | inactive |
| C[C@@H]1CCCCO[C@@H](CN(C)C(=O)Nc2ccccc2)[C@@H](C)CN([C@H](C)CO)C(=O)c2cc(NC(=O)Nc3ccc4c(c3)OCO4)ccc2O1 | inactive |
| COc1ccc(S(=O)(=O)N(C)C[C@H]2OCCCC[C@@H](C)Oc3ccc(NC(=O)Nc4ccc(C(F)(F)F)cc4)cc3C(=O)N([C@@H](C)CO)C[C@H]2C)cc1 | active |
| C[C@H]1CN([C@@H](C)CO)C(=O)Cc2cc(NC(=O)C3CCCCC3)ccc2O[C@@H]1CN(C)Cc1ccc(C(F)(F)F)cc1 | inactive |
| Cc1ccc(S(=O)(=O)Nc2ccc3c(c2)CC(=O)N([C@@H](C)CO)C[C@@H](C)[C@H](CN(C)Cc2ccc(C(F)(F)F)cc2)O3)cc1 | inactive |
| C=CCC[C@H](Cc1ccc(F)cc1)C(=O)OC[C@@H](NC(=O)[C@@H](CC=C)CC(=O)N(CCO)Cc1ccccc1)c1ccccc1 | active |
| C[C@H]1CN([C@@H](C)CO)C(=O)Cc2cc(NC(=O)Cc3cn(C)c4ccccc34)ccc2O[C@H]1CN(C)Cc1ccc(Oc2ccccc2)cc1 | active |
| COc1ccc(S(=O)(=O)Nc2ccc3c(c2)C(=O)N([C@H](C)CO)C[C@@H](C)[C@H](CN(C)Cc2ccc(C(F)(F)F)cc2)OCCCC[C@@H](C)O3)cc1 | inactive |
| C[C@H](CO)N1C[C@H](C)[C@@H](CN(C)Cc2ccc(C(=O)O)cc2)Oc2c(NC(=O)c3ccc(-c4nccs4)cc3)cccc2C1=O | inactive |
| C[C@@H]1CCCCO[C@H](CN(C)C(=O)Nc2ccc3c(c2)OCO3)[C@H](C)CN([C@@H](C)CO)C(=O)c2cc(NC(=O)Nc3ccc(F)cc3)ccc2O1 | inactive |
| C=CCOC(=O)[C@H]1[C@@H]2C(=O)O[C@@H](c3ccccc3)[C@@H](c3ccccc3)N2[C@@H](c2ccc(OCCOC(=O)[C@@H]3C[C@@H]4C(=O)N[C@@H](CCCC[N+](C)(C)C)C(=O)N4[C@@H]3c3cccc(OCCO)c3)cc2)[C@]12C(=O)Nc1ccc(I)cc12 | inactive |
| COCC#Cc1cnc2c(c1)C(=O)N([C@@H](C)CO)C[C@@H](C)[C@H](CN(C)C(C)=O)O2 | inactive |
| CN(C)c1cncc(C(=O)O)c1 | inactive |
| C[C@H](CO)N1C[C@H](C)[C@H](CN(C)Cc2ccc(O)cc2)OCc2ccccc2-c2c(n(C)c3ccccc23)C1=O | inactive |
| C[C@H]1CN([C@@H](C)CO)C(=O)c2cccc(NC(=O)Nc3ccccc3)c2O[C@@H]1CN(C)Cc1ccc(C(F)(F)F)cc1 | active |
| C[C@@H]1CCCCO[C@@H](CN(C)Cc2ccc(Cl)c(Cl)c2)[C@@H](C)CN([C@@H](C)CO)C(=O)c2cc(NC(=O)c3ccccc3)ccc2O1 | inactive |
| COCC#Cc1ccc2c(c1)O[C@@H](CN(C)C(=O)COC)[C@@H](C)CN([C@H](C)CO)S2(=O)=O | inactive |
| CC(C)NC(=N)NC(=N)Nc1ccc(Cl)cc1.Cl | inactive |
| c1nc(N2CCOCC2)nc(N2CCOCC2)n1 | inactive |
| C[C@H]1CN([C@@H](C)CO)C(=O)Cc2cc(NC(=O)Nc3ccc(F)cc3)ccc2O[C@H]1CN(C)Cc1ccc(C(=O)Nc2ccccc2N)cc1 | active |
| C[C@@H]1CN([C@H](C)CO)C(=O)c2cccc(NC(=O)c3nc4ccccc4s3)c2O[C@@H]1CN(C)Cc1ccc(C(F)(F)F)cc1 | inactive |

| Compound | cytotoxicity call |
| --- | --- |
| Cc1noc(C)c1S(=O)(=O)N(C)C[C@H]1OCCCC[C@@H](C)Oc2ccc(NS(C)(=O)=O)cc2C(=O)N([C@@H](C)CO)C[C@@H]1C | inactive |
| C[C@H]1CN([C@@H](C)CO)C(=O)Cc2cc(NC(=O)Nc3ccc(C(F)(F)F)cc3)ccc2O[C@H]1CN(C)Cc1ccc(C(=O)O)cc1 | inactive |
| C[C@@H]1CN([C@@H](C)CO)C(=O)c2cccc(NC(=O)c3ccncc3)c2O[C@H]1CN(C)Cc1ccc(-c2ccccc2)cc1 | inactive |
| CCOC(=O)c1c(CN2CCN(c3ccccc3)CC2)n(-c2ccccc2)c2cc(Br)c(OC)cc12 | inactive |
| CCS(=O)(=O)N1C[C@]2(CN(C2)C(=O)c2ccc3c(c2)OCO3)c2c(n(c3cc(ccc23)OC)C)[C@@H]1CO | inactive |
| C[C@H]1CCCCO[C@H](CN(C)Cc2ccccc2)[C@@H](C)CN([C@@H](C)CO)C(=O)c2cc(NC(=O)Nc3cccc4ccccc34)ccc2O1 | active |
| C[C@@H]1CN([C@@H](C)CO)C(=O)c2cccc(NC(=O)Nc3ccc(F)cc3)c2O[C@@H]1CN(C)Cc1ccc(Cl)c(Cl)c1 | active |
| Cc1noc(C)c1NC(=O)Nc1ccc2c(c1)CC(=O)N([C@H](C)CO)C[C@@H](C)[C@@H](CN(C)S(=O)(=O)c1cn(C)cn1)O2 | inactive |
| CC1(C)CCC(c2ccc(Cl)cc2)=C(CN2CCN(c3ccc(C(=O)NS(=O)(=O)c4ccc(N[C@@H](CCN5CCOCC5)CSc5ccccc5)c(S(=O)(=O)C(F)(F)F)c4)cc3)CC2)C1 | active |
| COc1ccc2c3c([nH]c2c1)[C@@H](CO)N(C[C@]13CCN(CC1)CC1CCCCC1)C(=O)Nc1cccc(c1)F | active |
| C[C@@H]1CN([C@@H](C)CO)C(=O)c2cccc(NC(=O)Nc3cccc4ccccc34)c2O[C@@H]1CN(C)S(=O)(=O)c1ccc(Cl)cc1 | inactive |
| C[C@@H]1CN([C@@H](C)CO)C(=O)Cc2cc(NS(=O)(=O)c3ccc(Cl)cc3)ccc2O[C@H]1CN(C)C(=O)Nc1ccc(C(F)(F)F)cc1 | inactive |
| COc1cccc(S(=O)(=O)N2C[C@H](O)COC[C@@H]3O[C@H](CC(=O)N4CCOCC4)CC[C@H]32)c1 | inactive |
| CC(=O)N[C@H](Cc1ccc2ccccc2c1)C(=O)N[C@H](Cc1ccc(Cl)cc1)C(=O)N[C@H](Cc1cccnc1)C(=O)N[C@@H](CO)C(=O)N(C)[C@@H](Cc1ccc(O)cc1)C(=O)N[C@H](CC(N)=O)C(=O)N[C@@H](CC(C)C)C(=O)N[C@@H](CCCCNC(C)C)C(=O)N1CCC[C@H]1C(=O)N[C@H](C)C(N)=O | inactive |
| COc1ccc2cc(S(=O)(=O)N[C@H](CC(=O)N[C@H](Cc3ccc(CN4[C@H](C)CCC[C@@H]4C)cc3)C(=O)N(C)C(C)C)c3ccc4c(c3)OCO4)ccc2c1 | inactive |
| CN1C(=O)c2cc(NC(=O)C3CCCC3)ccc2OC[C@@H]2O[C@H](CC(=O)NCCc3ccncc3)CC[C@@H]21 | inactive |
| CC(/C=C/C(=O)NO)=C\c1cccc(OC[C@@H]2[C@H]3C[C@H]4c5[nH]c6ccccc6c5CCN4C[C@@H]3CC[C@@H]2O)c1 | inactive |
| Cn1cnc(CCNC(=O)C[C@@H]2CC[C@@H]3[C@H](COC[C@@H](O)CN3C(=O)C3CC3)O2)c1 | inactive |
| COc1ccc(S(=O)(=O)Nc2ccc3c(c2)CC(=O)N([C@@H](C)CO)C[C@H](C)[C@@H](CN(C)Cc2ccc(Oc4ccccc4)cc2)O3)cc1 | active |
| C[C@@H]1CCCCO[C@@H](CN(C)Cc2ccc(C(F)(F)F)cc2)[C@@H](C)CN([C@H](C)CO)C(=O)c2cc(NS(C)(=O)=O)ccc2O1 | inactive |
| Cc1ccc(S(=O)(=O)Nc2ccc3c(c2)C(=O)N([C@@H](C)CO)C[C@H](C)[C@@H](CN(C)C(=O)NC2CCCCC2)OCCCC[C@H](C)O3)cc1 | inactive |
